High-throughput results (PubChem BioAssay)
Mm-Cpn inhibitor: inhibitors of Methanococcus maripaludis chaperonin TRiC (MmCpn). Potency, µM (series often up to 76.9 µM), inactives show at the top dose activity, negative = inhibition, most hits filed as inhibitors. purified Mm-Cpn ATPase, ADP Transcreener TR-FRET. actives 0.031% (n = 330,000); active = well fitted inhibition curve with a large enough effect; inconclusive = small, poorly fitted or top-dose-only effect; also: potency is read from the fitted curve at half-maximal effect; % is scaled to controls: 0 for no effect and ±100 for the full control effect; nearly all actives have a fitted effect of over 80% in size
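Measured: ADP formation by purified Mm-CPN. Conditions: 25 nM protein, 10 uM ATP, Tris pH 7.4 with Mg2+, K+ and DTT, 37°C for 30 min. Detection: Transcreener HTRF after 30 min at room temperature.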
Rango dissoc inh: inhibition of RanGTP-driven Rango-importin beta dissociation | O95149+P62826 | Biochemical FRET Rango-importin beta, RanGTP-induced dissociation | Potency, µM (top dose mostly 46.1 µM), for inactives: at the top dose activity change, negative = inhibition | actives 0.071% (n = 340,000) | AID 540253; also: potency is read from the fitted curve at half-maximal effect; % of control where 0% means no effect; nearly all actives have a fitted effect of over 45% in size
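FRET read at 45 min, room temperature: inhibitors block the CFP/YFP signal rise when RanGTP (0.6 uM Ran, 2 mM GTP, 0.2 uM RCC1) frees Rango (0.1 uM) from importin beta (0.25 uM). Pre-read after 5 min compound exposure flags interference.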
D3 ag: D3 dopamine receptor (human) agonism; P35462; D3R DiscoveRx beta-arrestin cells, luminescence, 90 min; max activation, %; actives 0.58% (n = 410,000); in the data active = max activation above about 30%; also: 0% is about no effect
Target sequence (P35462 whole entry, looked up): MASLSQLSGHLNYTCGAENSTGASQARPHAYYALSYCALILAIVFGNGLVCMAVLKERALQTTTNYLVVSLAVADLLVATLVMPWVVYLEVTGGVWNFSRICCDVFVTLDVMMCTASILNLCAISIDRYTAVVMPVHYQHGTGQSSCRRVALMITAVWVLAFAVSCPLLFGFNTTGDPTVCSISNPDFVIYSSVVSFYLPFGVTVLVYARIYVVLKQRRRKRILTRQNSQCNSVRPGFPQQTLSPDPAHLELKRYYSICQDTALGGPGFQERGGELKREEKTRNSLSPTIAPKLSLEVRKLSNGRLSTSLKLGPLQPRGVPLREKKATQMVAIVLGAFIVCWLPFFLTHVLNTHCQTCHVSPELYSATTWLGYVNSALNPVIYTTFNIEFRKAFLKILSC
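Agonist-mode cell screen: cells plated at 1500/well and incubated overnight at 37 °C, then exposed to library compounds for 90 min at 37 °C. Detection reagent was added for 30–60 min at room temperature, and luminescence was read.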
TSG101-PTAP inh: blocks PTAP/TSG101 interaction to inhibit HIV-1 budding. Potency, µM (doses to about 115 µM), inactives show at the top dose activity change, negative = inhibition, usual class: inhibitors. 340,000 tested, under 10 active. Q99816. AID 493005. Fluorescence polarization, FITC-PTAP peptide / Tsg101 binding; active = well fitted inhibition curve with a large enough effect in the main read-out, with a control signal flat, not every such curve was filed as active; inconclusive = small, poorly fitted or top-dose-only effect, or effect the other way, or a change in a side signal; inactive = no such curve, though single readings can be large or run the other way; also: potency is read from the fitted curve at half-maximal effect; % of control where 0% means no effect
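FP read-out: FITC-PTAP peptide, 50 nM final, binding Tsg101 binding domain, 10 uM final; 20 min, r.t.; 10 mM HEPES pH 7.5, 0.15 M NaCl, 0.01% Tween 20, 3 mM EDTA, 0.1 mM TCEP.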
D3 antag: blocks the human D3 dopamine receptor; P35462; D3R cells, DiscoveRx beta-arrestin luminescence, antagonist mode; hits give low values; max response, negative = inhibition, %; actives 2.5% (n = 360,000); AID 652054; in the data active = max response below about -50%; inconclusive = no clear call, values can overlap the other calls; also: % is scaled to controls: 0 for no effect and ±100 for the full control effect
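Cells plated overnight at 1500 cells/well, then exposed to library compounds with dopamine controls for 90 minutes at 37 degrees C. DiscoveRx reagent added for 30–60 minutes at room temperature; luminescence read, quantitative HTS format.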
Rango complex inh: inhibitors of Rango-importin beta complex formation | Rango CFP/YFP FRET sensor + importin beta, 45 min | actives 0.031% (n = 340,000) | AID 540263 | Q14974 | Potency, µM (doses to about 92.2 µM), inactives show at the highest dose inhibition of complex formation;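 also: potency is read from the fitted curve at half-maximal effect; 0% = DMSO wells and 100% = buffer wells lacking importin beta; nearly all actives have a fitted effect of over 15% in size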
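FRET biosensor (snurportin 1 IBB flanked by EYFP and cerulean), 50 nM, with compound 5 min, then 0.125 microM importin beta in PBS, 1 mM DTT, 0.02% Tween-20, 0.1% BSA. CFP/YFP ratio read after 45 min at room temperature; pre-read flags interference.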
* = called active by the depositor; ? = inconclusive; . = no result shown. Rows were chosen to be rich in hits. Some 2.9% of all compounds tested hit in one or more screens of this group. Unless noted, calls follow the shape of the full dose curve.

SMILES	Mm-Cpn inhibitor	Rango dissoc inh	D3 ag	TSG101-PTAP inh	D3 antag	Rango complex inh
COc1ccc(Cl)cc1C(=O)C1CCCN(Cc2cnc(N3CCOCC3)s2)C1 (stereo unspecified)	-17.8%	4.2%	-11.8	-3.2%	-79.1*	2.8%
CS(=O)(=O)N(CC(=O)NCC1CCCO1)c1cc(Cl)cc(Cl)c1 (stereo unspecified)	-0.1%	-7.9%	1.7	-4.9%	-96.5*	1.7%
COC(=O)[C@@H]1[C@H]2C[C@H]3c4[nH]c5ccccc5c4CCN3C[C@@H]2CC[C@@H]1O	0.5%	?	-80.1	2.8%	-78.5*	?
NC(=O)CSc1nnc(NC(=O)C23CC4CC(CC(C4)C2)C3)s1	1.4%	11.7%	40.4*	-7.4%	10.7	-2.2%
O=[N+]([O-])c1cc(CN2CCN(c3ccccc3)CC2)c(O)c2ncccc12	4.5%	2.3%	-43.2	0.2%	-109.1*	-1.8%
CC(=O)c1c(C)n([O-])c2cc(C)ccc2[n+]1=O	0.0%	-8.9%	-3.4	1.9%	-51.0*	-0.3%
COC(=O)c1ccn(-c2nc(-c3ccc(Cl)cc3)cc(C(F)(F)F)n2)n1	.	.	5.6	.	.	.
Cn1c(/C(C#N)=C(\O)c2cccc(F)c2)nc2ccccc21	1.8%	10.4%	0.4	0.1%	-50.7*	4.9%
Cc1ccc(-n2ncc3c(N4CCN(C)CC4)ncnc32)cc1C	.	.	11.8	.	.	.
COCCN1C(=O)COc2ccccc2C1C(=O)NC(C)(C)C (stereo unspecified)	.	.	-0.1	.	1.3	.
COc1cccc(OC)c1OCCN1CCC(C(=O)NC(c2ccccc2)c2ncccc2C)CC1 (stereo unspecified)	.	.	-17.5	.	?	.
COC(=O)c1cc(S(=O)(=O)N2CCOCC2)c(Cl)cc1N1CCOCC1	2.3%	5.2%	1.6	-5.4%	?	-4.9%
O=C(O)c1cccc2c1/C(=N/Nc1ccc([N+](=O)[O-])cc1[N+](=O)[O-])c1ccccc1-2	1.1%	1.6%	-6.5	-5.2%	-53.9*	?
CN1CCCN(Cc2ccccc2C(F)(F)F)CC1	-1.1%	-12.9%	-5.8	-0.9%	-84.1*	-0.4%
CC(C)(C)Cc1c(-c2ccc(Cl)cc2)nc2c(Cl)cc(C(F)(F)F)cn12	.	.	37.4*	.	0.0	.
O=C(NCCCN1CCN(c2ccccc2F)CC1)C1COc2ccccc2C1 (stereo unspecified)	.	.	12.6	.	.	.
COc1ccc(N2CC(NC(=O)c3ccc4c(c3)OCO4)CC2=O)cc1 (stereo unspecified)	.	.	-5.4	.	.	.
COc1cc([N+](=O)[O-])ccc1NC(=O)N1CCC2(CC1)Nc1cc(F)ccc1-n1cccc12	.	.	-21.3	.	.	.
CCCn1c(CNC(=O)c2ccccc2)nc2ccccc21	-1.6%	0.6%	-8.8	.	-78.6*	0.0%
O=[N+]([O-])c1ccc(Sc2cccc3cccnc23)c([N+](=O)[O-])c1	0.7%	0.6%	-12.9	2.0%	-54.6*	2.1%
CCOC(=O)c1cnc2ccc(OCC)cc2c1NCc1ccccc1	-0.1%	-13.8%	48.3*	1.1%	14.7	2.1%
CN(C)CCNC(=O)c1cccc(-c2cc(NC=O)c3ncc(-c4cccc(C(F)(F)F)c4)n3c2)c1	.	.	-23.0	.	-52.1*	.
Cc1nc2c(C#N)cnn2c2c1CCN(Cc1ccccc1)N2C	-1.3%	6.7%	-1.9	0.5%	-6.0	-4.5%
CCOCCc1nn2c(=O)cc(COC(=O)COc3ccccc3Cl)nc2s1	.	.	8.9	.	.	.
CCCCCCC1CC(CSC(=N)N)OC1=O (stereo unspecified)	0.3%	26.6%	-1.6	-3.1%	-58.6*	1.5%
